For eight molecules, growth results are on record in PubChem BioAssay (NCI).

This is part of a sample that, as a whole, favours compounds with a hit. Of some 83,000 tested, about 20% had one in any assay.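 Interpretation: 100, growth as untreated; towards 0, rising growth inhibition; 0, no net growth; 0 to -100, cell death. Compounds scoring below 10 were considered active.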 Values without a mark were called inactive. The source made the active and inactive calls.

Among the test systems are HCT-15 colon; HT29 colon; SNB-75 CNS; SNB-19 CNS; U251 CNS; PC-3 prostate; SK-MEL-5 melanoma; UACC-62 melanoma; LOX IMVI melanoma; SK-MEL-28 melanoma; SK-MEL-2 melanoma; EKVX NSCLC; SN12C renal; UO-31 renal; TK-10 renal; ACHN renal; CAKI-1 renal; A498 renal; CCRF-CEM leukemia; MOLT-4 leukemia.
Holding throughout (assay): NCI-60 one-dose screen, 48 h (100 = growth as untreated, 0 = no growth, -100 = all killed)
Conditions in all cases: 10 µM unless noted

Turning to `N#CC1=C(N)Oc2c(ccc3ccccc23)C1c1ccccc1Cl` (stereo unspecified), the growth was 10.7% in the assay on HCT-15 colon; 70% in the assay on HT29 colon; 13.3% with SNB-75 CNS; 32.9% in the assay with SNB-19 CNS; 12.4% in the assay with U251 CNS; 20% in the assay with PC-3 prostate. For the same molecule, the growth in the assay on SK-MEL-5 melanoma is 9.89% (active); in the assay on UACC-62 melanoma it was 26.6%; with LOX IMVI melanoma it was 27.3%; in the assay with SK-MEL-28 melanoma, 50.5%; in the assay on SK-MEL-2 melanoma it was 55.9%; in the assay with EKVX NSCLC it was 65.3%. The growth is 22.2% in the assay with SN12C renal; 43.2% with UO-31 renal; 6.11% (active) in the assay with TK-10 renal; 34% in the assay on ACHN renal; 27.4% with CAKI-1 renal; -10.3% (active) in the assay on A498 renal. The growth with CCRF-CEM leukemia was 29.6%.

Consider `C[C@H](c1nc2ccc(N)cc2[nH]1)[C@H]1CC[C@H]2[C@@H]3CCC4=CC(=O)CC[C@]4(C)[C@H]3CC[C@]12C`, for which the growth with HCT-15 colon is 67.8%; in the assay with HT29 colon it was 51.8%; in the assay with SNB-75 CNS it was 39.6%; in the assay with SNB-19 CNS, 90.9%; in the assay with U251 CNS, 70.7%; in the assay with PC-3 prostate it was 82.9%. Moreover, the growth in the assay with SK-MEL-5 melanoma is 81.3%; in the assay with UACC-62 melanoma, 85%; with LOX IMVI melanoma, 84.2%; in the assay on SK-MEL-28 melanoma, 89.4%; in the assay on SK-MEL-2 melanoma, 106%; in the assay with EKVX NSCLC it was 85.6%. The growth in the assay on SN12C renal is 88.3%; with UO-31 renal it was 65.4%; in the assay with TK-10 renal it was 109%; with ACHN renal it was 96.9%; with CAKI-1 renal, 91.3%; in the assay on A498 renal it was 70.3%. Further, in the assay on CCRF-CEM leukemia, the growth is 63.7%.

With `C[C@@H](Nc1ncnc2ccc(-c3cnc(N)nc3)cc12)c1ccc(F)cc1`, the growth in the assay with HCT-15 colon was 88.6%; with HT29 colon, 84.9%; in the assay with SNB-75 CNS, 69.5%; in the assay with SNB-19 CNS, 76.1%; in the assay on U251 CNS it was 80.9%; with PC-3 prostate, 69.1%. Besides, the growth was 73.2% in the assay on SK-MEL-5 melanoma; 69.2% in the assay on UACC-62 melanoma; 78.4% in the assay with LOX IMVI melanoma; 92.5% in the assay with SK-MEL-28 melanoma; 101% in the assay on SK-MEL-2 melanoma; 36.7% with EKVX NSCLC. In addition, the growth with SN12C renal was 33.9%; in the assay with UO-31 renal, 35.1%; in the assay on TK-10 renal, 21.4%; in the assay on ACHN renal, 41.5%; in the assay on CAKI-1 renal, 40.6%; in the assay on A498 renal, -13.5% (active). In addition, the growth in the assay with CCRF-CEM leukemia was 95.3%.

Take `COC(=O)c1ccc2c(c1)[n+](=O)c(C(C)=O)c(C(F)(F)F)n2[O-]`: the growth in the assay with HCT-15 colon was -77.5% (active); with HT29 colon, -56% (active); in the assay with SNB-75 CNS, -20.5% (active); in the assay on SNB-19 CNS, -6.44% (active); with U251 CNS, -72.2% (active); in the assay with PC-3 prostate, -58.1% (active). Further, the growth in the assay with SK-MEL-5 melanoma is -100% (active); in the assay on UACC-62 melanoma it was -32.7% (active); with LOX IMVI melanoma, -95.3% (active); with SK-MEL-28 melanoma, 27%; in the assay with SK-MEL-2 melanoma it was -31.9% (active); in the assay with EKVX NSCLC, -46.3% (active). Besides, the growth in the assay with SN12C renal was -34% (active); in the assay on UO-31 renal it was -82% (active); in the assay with TK-10 renal, 25.9%; in the assay on ACHN renal, -99.3% (active); in the assay on CAKI-1 renal, -78.5% (active); in the assay on A498 renal it was 6.79% (active).

Take `Cc1cccc(C)c1N=c1oc2ccc(Cl)cc2nc1-c1ccccc1O`: the growth was 89.4% in the assay with HCT-15 colon; 80.5% in the assay with HT29 colon; 87.3% with SNB-75 CNS; 109% with SNB-19 CNS; 94.4% in the assay on U251 CNS; 88.6% in the assay on PC-3 prostate. In addition, the growth in the assay with SK-MEL-5 melanoma is 91.3%; with UACC-62 melanoma it was 81.3%; in the assay on LOX IMVI melanoma it was 87.9%; with SK-MEL-28 melanoma, 93.4%; with SK-MEL-2 melanoma, 85.7%; in the assay with EKVX NSCLC it was 78.8%. Also, the growth with SN12C renal was 86.9%; with UO-31 renal, 76.8%; in the assay on TK-10 renal, 101%; with ACHN renal, 90.7%; with CAKI-1 renal, 90.4%.

On to `CC1(C)NCCC[C@]2(C)[C@H]3CC(=O)[C@H]4[C@@H]5C[C@](C)(CO)CC[C@]5(C)CC[C@@]4(C)[C@]3(C)CC[C@@H]12`, for which the growth was 98.9% with HCT-15 colon; 69.8% in the assay with HT29 colon; 78.1% with SNB-75 CNS; 99.4% in the assay on SNB-19 CNS; 91.4% in the assay with U251 CNS; 83.5% in the assay with PC-3 prostate. Further, the growth in the assay on SK-MEL-5 melanoma was 98.3%; in the assay on UACC-62 melanoma, 98%; with LOX IMVI melanoma, 97.1%; in the assay with SK-MEL-28 melanoma, 105%; in the assay with SK-MEL-2 melanoma, 99.5%; with EKVX NSCLC, 96.9%. Further, the growth is 101% with SN12C renal; 95.5% with UO-31 renal; 100% with TK-10 renal; 102% in the assay with ACHN renal; 81.6% in the assay on CAKI-1 renal; 100% in the assay on A498 renal. Besides, the growth is 93.1% with CCRF-CEM leukemia and 67% in the assay on MOLT-4 leukemia.

As for `Cc1cc2cc3ccc(N(C)C)cc3nc2cc1N`, the growth in the assay with HCT-15 colon was 19.4%; in the assay on HT29 colon, -37.3% (active); with SNB-75 CNS, -11.5% (active); in the assay on SNB-19 CNS it was -4.5% (active); in the assay on U251 CNS, -2.3% (active); with PC-3 prostate, 12.7%. The growth with SK-MEL-5 melanoma was -0.276% (active); with UACC-62 melanoma it was -27.5% (active); with LOX IMVI melanoma, -53.7% (active); in the assay on SK-MEL-28 melanoma, -68.5% (active); with SK-MEL-2 melanoma it was -20.2% (active); in the assay on EKVX NSCLC, -7.41% (active). The growth is -26% (active) in the assay on SN12C renal; 19.1% with UO-31 renal; 9.89% (active) in the assay on TK-10 renal; 0.143% (active) with ACHN renal; 30.5% with CAKI-1 renal; -2.05% (active) with A498 renal. In the assay with CCRF-CEM leukemia, the growth is 5.51% (active).

With `COc1ccc2c(c1)oc1c(C)c3c(c(C)c12)C(=O)N(CCN1CCOCC1)C3=O`, the growth with HCT-15 colon was 102%; with HT29 colon, 99.3%; in the assay on SNB-75 CNS, 99.5%; in the assay with SNB-19 CNS it was 97.5%; in the assay on U251 CNS, 105%; with PC-3 prostate, 82.8%. Also, the growth was 97.5% in the assay with SK-MEL-5 melanoma; 93.3% in the assay on UACC-62 melanoma; 96.4% with LOX IMVI melanoma; 103% in the assay with SK-MEL-28 melanoma; 124% with SK-MEL-2 melanoma; 110% in the assay on EKVX NSCLC. Further, the growth in the assay on SN12C renal was 93.2%; in the assay with UO-31 renal, 85.1%; in the assay with TK-10 renal, 115%; with ACHN renal, 104%; with CAKI-1 renal, 88.1%; with A498 renal, 109%. Moreover, the growth in the assay on CCRF-CEM leukemia is 77.4%; in the assay on MOLT-4 leukemia it was 83.1%.
